# MEP2 TOR yeast: modulators of TOR pathway MEP2-GFP in S. cerevisiae. actives 0.51% (n = 330,000). S. cerevisiae MEP2-GFP strain, flow cytometry GFP, 3 h; 100% = DMSO control level. GFP response vs DMSO, % at 10 µM;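 active = GFP response versus DMSO above a set limit, roughly screen mean plus 3 SD, cut at about 180% in these data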;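 note: median GFP fluorescence of the barcode-gated MEP2-GFP cells per well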
# RPL19A-GFP yeast: modulators of TOR pathway RPL19A-GFP in S. cerevisiae; S. cerevisiae RPL19A-GFP strain, flow cytometry, 3 h; active compounds read low; percent response vs DMSO, % at 10 µM; actives 0.3% (n = 330,000);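 active = percent response vs DMSO below 50%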;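 note: median channel GFP fluorescence of the barcoded RPL19A-GFP strain; ratio of sample median GFP to plate DMSO average so 100% = DMSO; lower means less RPL19A-GFP as with rapamycin TOR inhibition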
# CIT2 TOR yeast: yeast TOR pathway CIT2-GFP modulation; actives 0.065% (n = 320,000); GFP response vs DMSO, % at 10 µM; AID 2029; S. cerevisiae CIT2-GFP strain, flow cytometry, 3 h; 100 means same as DMSO wells;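 active = GFP response relative to DMSO above a set limit, near the screen mean plus 3 SD, cut at about 150% in these data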;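 note: ratio of well median GFP fluorescence to mean of DMSO wells on the plate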
# AGP1-GFP MLPCN: modulators of TOR pathway AGP1-GFP in S. cerevisiae; actives 0.02% (n = 320,000); S. cerevisiae AGP1-GFP multiplex flow cytometry, 3 h; GFP as percent of DMSO wells; AID 2066; GFP response vs DMSO, % at 10 µM;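 active = GFP response relative to DMSO above a set limit, near screen average plus 3 SD, cut at about 150% in these data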;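 note: median GFP channel fluorescence of the gated AGP1 strain per well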
# Efflux pump mplx: blocks antifungal efflux pumps in multiplex yeast assay. actives 0.44% (n = 330,000). inhibition, % at 10 µM. S. cerevisiae Candida pump triplex, Nile Red efflux;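 active = plate passing quality check with inhibition over a set limit, or well fluorescence over plate mean plus 4 SD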;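 note: Nile Red retained in pooled yeast measured as flow cytometry median fluorescence; 0% = buffer negative control and 100% = Enniatin B positive control; higher means more Nile Red kept so more efflux inhibition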
# LAP4-GFP MLPCN: yeast TOR pathway LAP4-GFP modulation; S. cerevisiae LAP4-GFP multiplex, flow cytometry GFP, 3 h; median GFP as percent of DMSO wells; GFP response vs DMSO, % at 10 µM; actives 0.34% (n = 320,000); AID 2023;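 active = GFP response vs DMSO above a set limit, about the screen mean plus 3 SD, cut at about 150% in these data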
# Cmpd fluor yeast: compound fluorescence in yeast efflux pump counter-screen. shares compounds with Efflux pump mplx. fluorescence ratio to DMSO, % at 10 µM. actives 4% (n = 1,700). AID 588517. S. cerevisiae AD/pABC3, flow cytometry;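 active = fluorescence ratio to DMSO above its plate's cutoff, the plate mean ratio plus 5 SD, cut at about 210% in these data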;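 note: unstained yeast with no Nile Red so the signal is compound autofluorescence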
# Mdr1 pump inh: inhibitors of Candida albicans Mdr1 efflux pump; inhibition, % at 10 µM; shares compounds with Efflux pump mplx; actives 1% (n = 1,700); AID 588518; S. cerevisiae AD/CaMDR1, Nile Red efflux, flow cytometry; in the data active = inhibition above about 26%;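 note: 0% = DMSO vehicle and 100% = reference inhibitor; higher means more Nile Red retained so more efflux inhibition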
# Cdr2 pump inh: blocks the Candida albicans Cdr2 efflux pump in yeast; AID 588520; actives 4% (n = 1,700); Nile Red retention ratio vs DMSO, % at 10 µM; shares compounds with Efflux pump mplx; S. cerevisiae AD/CaCDR2, Nile Red retention, flow cytometry; in the data active = Nile Red retention ratio vs DMSO above about 190%;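 note: higher ratio means more blocking of Cdr2 efflux of the dye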
# CaCdr1 efflux inh: inhibitors of Candida albicans Cdr1 efflux pump | AID 588522 | inhibition, % at 10 µM | S. cerevisiae AD/CaCDR1, Nile Red efflux, flow cytometry | shares compounds with Efflux pump mplx | actives 1% (n = 1,700);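 active = inhibition above the screen-wide mean plus twice its standard deviation, cut at about 32% in these data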
# The depositor's hits bear a star; . = no result given. A selection: hits, their analogues and other compounds. The true share with any hit is near 1.3%.
SMILES,MEP2 TOR yeast,RPL19A-GFP yeast,CIT2 TOR yeast,AGP1-GFP MLPCN,Efflux pump mplx,LAP4-GFP MLPCN,Cmpd fluor yeast,Mdr1 pump inh,Cdr2 pump inh,CaCdr1 efflux inh
CCOc1ccc(CN(C)C(=O)c2ccc3c(c2)NC(=O)C(C)S3)cc1OC (stereo not given),96,97,106,100,0,101,.,.,.,.
CCOc1ccc(C2Nc3ccc4ccccc4c3-c3c2c(=O)oc2ccccc32)cc1 (stereo not given),111,91,98,99,0.6*,97,118,0,107,1
CN(CCc1cnn(C)c1)C(=O)C1CCC(=O)N(CC2CCCCC2)C1 (stereo not given),102,103,99,97,0,94,.,.,.,.
CN(CC(=O)Nc1ccccc1Br)C(=O)c1cccnc1Nc1cccc(C(F)(F)F)c1,100,103,95,97,-2,100,.,.,.,.
Cc1ccc(N(C(=O)CNC(=O)c2ccco2)C(C(=O)NC2CCCCC2)c2cccnc2)cc1C (stereo not given),87,99,95,100,0,93,.,.,.,.
COc1ccc([C@@H]2CC=C(C(=O)O)[C@H](c3cccc(Cl)c3)N2S(=O)(=O)c2ccccc2C)cc1,86,97,110,83,0,126,.,.,.,.
Cc1ccc(NC(=O)COc2ccc(N(C)S(=O)(=O)c3ccc(F)cc3)cc2)cc1,93,92,94,91,0.8*,97,87,0,104,0
COC(=O)C1=COC(C)C2CN3CCc4c([nH]c5cc(OC)c(OC)cc45)C3CC12 (stereo not given),114,98,103,108,0.9*,103,107,0,119,0
Nc1cc2c(cc1C(=O)c1cccc(Br)c1)OCCO2,106,104,110,100,0.6*,101,100,0,104,0
COc1ccc(-c2cc(=O)n(-c3ccc([N+](=O)[O-])cc3)[nH]2)cc1,100,98,92,92,14*,111,87,0,104,0
O=C(NCCCN1CCc2ccccc2C1)C1CCN(S(=O)(=O)N2CCC3(CC2)OCCO3)CC1,96,104,95,103,0,96,.,.,.,.
Cc1ccc(-c2cc(C(=O)NCCc3ccc(S(N)(=O)=O)cc3)c3ccccc3n2)cc1,96,102,97,99,0,91,.,.,.,.
COc1cc(OC)c(OC)cc1/C=N/NC(=O)C[n+]1ccccc1,99,100,107,103,7.6*,96,93,0,83,0
CN(C)CCN(C(=O)c1ccc(S(=O)(=O)N2CCc3ccccc32)cc1)c1nc2ccc(F)cc2s1,114,104,105,103,0.4*,106,110,0,108,0
CC(=O)c1ccc(N2CCN(CC(=O)Nc3ccc(N4CCOCC4)cc3)CC2)cc1,98,91,.,95,0,91,.,.,.,.
O=C(NCc1ccc(F)cc1)c1noc2c1CCCC2,110,100,96,106,0.9*,116,83,0,95,0
COc1cc(OC)cc(C(=O)/C=C2\Sc3ccccc3N2C)c1,100,97,95,98,0,100,.,.,.,.
O=C(Nc1cccc(F)c1)N1CCC(n2c(=O)[nH]c3ccccc32)CC1,98,99,102,102,0,104,.,.,.,.
CC1(N(O)/C=C2\C=CC=CC2=O)CCCCC1=O (stereo not given),94,96,94,96,0,93,.,.,.,.
COc1ccc(/C=C(\C#N)C(=O)Nc2cc(S(=O)(=O)N3CCCCC3)ccc2N2CCCCC2)cc1,106,102,102,100,0.5*,98,126,0,114,0
CCOc1cc(/C=N/NC(N)=O)ccc1OCC(=O)Nc1ccc(C)c(C)c1,100,97,99,106,0,106,.,.,.,.

# Screens as filed in PubChem.
